High-throughput results as filed in PubChem BioAssay.
Sfp PPTase inh: qHTS Assay for Inhibitors of Bacillus subtilis Sfp phosphopantetheinyl transferase (PPTase) | 4'-phosphopantetheinyl transferase ffp (Bacillus subtilis), Q9F4F7 | Biochemical Sfp PPTase activity, qHTS | Potency, µM, for inactives: largest response in the series, negative = inhibition, usual class: inhibitors | 310,000 compounds, 3.5% hits | AID 1490, 2009;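 note: the enzyme is Sfp with the accession as filed and its product quenches rhodamine fluorescence; 0% = enzyme reaction without inhibitor and -100% = no enzyme wells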
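Fluorescence-quenching assay: 15 nM Sfp-PPTase preincubated 15 min at room temperature with compound, then 5 uM rhodamine-CoA and 12.5 uM BHQ-2-labelled YbbR peptide added. Fluorescence (ex 525/em 598 nm) read at start and after 30 min; difference gives rate.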
G9a inh: qHTS Assay for Inhibitors of Histone Lysine Methyltransferase G9a; Potency, µM (doses to about 102 µM), for the others: top-dose activity, negative = inhibition, most hits filed as inhibitors; 350,000 compounds, 8.8% hits; G9a H3K9 monomethylation, AlphaScreen, 2 h; note: % is set by controls: 0 for no effect and ±100 for the full control effect; nearly all actives have a fitted effect of over 75% in size
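G9a (20 nM) preincubated 15 min RT with compounds, then 500 nM biotinylated H3K9 peptide and 20 uM SAM added; 2 h RT reaction. Monomethyl-H3K9 product detected by AlphaScreen with anti-H3K9me1 antibody, streptavidin donor and anti-rabbit IgG acceptor beads.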
L3MBTL1 block: qHTS Assay for the Inhibitors of L3MBTL1; AlphaScreen L3MBTL1–H3K9me1 peptide binding; AID 485360, 2010; Potency, µM (doses to about 57.1 µM), inactives show at the top dose activity, negative = inhibition, most hits filed as inhibitors; 230,000 compounds, 0.66% hits; Lethal(3)malignant brain tumor-like protein 1 (Homo sapiens), Q9Y468; note: % is set by controls: 0 for no effect and ±100 for the full control effect; nearly all actives have a fitted effect of over 60% in size
Target sequence (Q9Y468 whole entry, looked up): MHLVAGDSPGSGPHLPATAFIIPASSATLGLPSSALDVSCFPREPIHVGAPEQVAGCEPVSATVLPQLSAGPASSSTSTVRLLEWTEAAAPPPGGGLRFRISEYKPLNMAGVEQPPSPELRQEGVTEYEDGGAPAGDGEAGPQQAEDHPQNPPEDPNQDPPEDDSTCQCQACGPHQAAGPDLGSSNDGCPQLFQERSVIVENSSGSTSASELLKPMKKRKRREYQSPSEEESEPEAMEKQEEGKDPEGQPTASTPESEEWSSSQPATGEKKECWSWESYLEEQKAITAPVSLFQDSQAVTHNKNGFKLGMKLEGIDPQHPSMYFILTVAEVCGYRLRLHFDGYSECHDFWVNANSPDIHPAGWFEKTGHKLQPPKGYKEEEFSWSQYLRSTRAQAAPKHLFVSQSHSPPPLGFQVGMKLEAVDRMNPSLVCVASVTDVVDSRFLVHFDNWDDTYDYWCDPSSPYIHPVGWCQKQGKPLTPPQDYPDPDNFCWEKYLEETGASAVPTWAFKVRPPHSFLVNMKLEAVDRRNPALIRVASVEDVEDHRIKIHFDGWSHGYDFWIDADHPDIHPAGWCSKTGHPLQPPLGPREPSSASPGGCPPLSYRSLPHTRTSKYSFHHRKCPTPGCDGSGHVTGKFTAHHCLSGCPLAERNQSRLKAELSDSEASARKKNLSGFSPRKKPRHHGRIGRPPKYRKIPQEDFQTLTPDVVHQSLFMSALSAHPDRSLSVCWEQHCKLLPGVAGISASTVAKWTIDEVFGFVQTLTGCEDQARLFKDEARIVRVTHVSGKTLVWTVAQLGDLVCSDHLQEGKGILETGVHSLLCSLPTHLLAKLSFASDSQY
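AlphaScreen proximity signal between nickel-chelate acceptor and streptavidin donor beads (final 10 ug/mL) reports binding of 50 nM L3MBTL1 to 75 nM biotin-H3 K9me1 peptide; complex incubated with compounds 30 min at room temperature; cefsulodin titration as control.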
HP1b chromo inh: HTS for Inhibitors of HP1-beta Chromodomain Interactions with Methylated Histone Tails; Potency, µM (doses to about 114 µM), without a hit: top-dose activity change, negative = inhibition, most hits filed as inhibitors; 390,000 compounds, 0.56% hits; AlphaScreen HP1-beta / biotin-H3K9me3 peptide binding; note: nearly all actives have a fitted effect of over 70% in size
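HP1-beta protein (50 nM final) preincubated 30 min at room temperature with biotinylated H3(1-18)K9me3 peptide (50 nM) in PBS pH 7.4, 0.01% Tween-20, then compound added for 30 min. AlphaScreen streptavidin donor/nickel chelate acceptor beads (10 ug/mL final), 30 min dark, luminescence read.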
BAZ2B inh: qHTS Assay for Inhibitors of BAZ2B | Bromodomain adjacent to zinc finger domain protein 2B (Homo sapiens), Q9UIF8 | AlphaScreen BAZ2B-H3K14Ac peptide displacement | Potency, µM (titrated, usually from 114 µM), for the others: at the highest dose activity change, negative = inhibition, most hits filed as inhibitors | 360,000 compounds, 4.4% hits | AID 504333, 2011; note: % is set by controls: 0 for no effect and ±100 for the full control effect; nearly all actives have a fitted effect of over 60% in size
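Protein-peptide AlphaScreen: BAZ2B 50 nM, b-H3K14Ac 50 nM, 1x PBS pH 7.4 + 0.01% Tween-20. Preincubation 30 min RT; cpd 30 min RT (top 110 uM); beads 20 min RT, light-protected.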
JMJD2A Tudor inh: qHTS Assay for Inhibitors of JMJD2A-Tudor Domain; Potency, µM (top dose mostly 114 µM), for inactives: at the top dose activity change, negative = inhibition, hits mostly inhibitors; AID 504339, 2011; AlphaScreen JMJD2A-Tudor / H3K4me3 peptide binding; 390,000 compounds, 4.4% hits; note: % is set by controls: 0 for no effect and ±100 for the full control effect; nearly all actives have a fitted effect of over 50% in size
* = called active by the depositor; ? = inconclusive; nt = no result shown; [ ] = another dose, or the depositor's remark. Rows were chosen to be rich in hits. Some 12% of all compounds tested hit in one or more screens of this group. Calls come from the whole dose curve; as a rule, active = well fitted curve in the direction sought with a large enough effect; inconclusive = small, poorly fitted or top-dose-only effect, or another doubt; inactive = no such curve, though single readings can be large; an effect the other way counts as inactive or inconclusive. Potency is the fitted concentration of half-maximal effect.

SMILES	Sfp PPTase inh	G9a inh	L3MBTL1 block	HP1b chromo inh	BAZ2B inh	JMJD2A Tudor inh
Cc1ccc(C)c(CN2CCN(c3ncccn3)CC2)c1	-17%	nt	1%	?	?	20µM*
Cc1ccc(NC(=O)C2=CC(c3ccc(C)cc3)=NS(=O)(=O)N2C)cc1	14%	40µM*	-12%	3%	1%	?
COc1ccccc1N1CCN(C(=O)CCn2cnc3onc(-c4ccc(F)cc4)c3c2=O)CC1	nt	-29%[59 µM]	nt	-14%	-1%[57.1 µM]	-36%
CCOc1ccccc1C1N=C(N)Nc2nc3ccccc3n21 (configuration not stated)	nt	14%[59 µM]	nt	12%	-9%	-22%
Cc1ccc(NC(=O)CN2C(=O)C3(SCC(=O)N3c3ccc(F)c(F)c3)c3ccccc32)c(C)c1 (configuration not stated)	nt	-31%[59 µM]	nt	27%	0%[57.1 µM]	-17%
CCn1c(=O)c2cc(C(=O)N(CC(C)C)CC(C)C)sc2c2ccccc21	nt	3%[59 µM]	nt	41%	5%	7%
COc1ccc(-n2c(=S)[nH]c3cc(C(=O)NCCCN4CCOCC4)ccc3c2=O)cc1	-17%	28µM*	nt	19%	-2%	-14%
COc1ccc(CC(=O)OCC(=O)Nc2cc(S(=O)(=O)N3CCOCC3)ccc2N2CCCC2)cc1	-5%	40µM*	?	-3%	1%	-11%
CC1CC=CC2C1C(=O)N(Cc1ccccc1)C2c1ccc2ccccc2c1Br (configuration not stated)	?	nt	nt	21%	nt	-6%
Cc1cc(S(=O)(=O)Nc2ccc(-c3ccc(N4CCCCC4)nn3)cc2)c(C)cc1Cl	nt	-21%[59 µM]	nt	?	?	-20%
NS(=O)(=O)c1ccc(-n2ncc3c(=O)[nH]c(SCC(=O)Nc4nccs4)nc32)cc1	3%	45µM*	8%	11%	-25%	-25%
CCc1ccccc1Nc1nn2c(=O)c3ccc(C(=O)NC4CCC(C)CC4)cc3nc2s1 (configuration not stated)	nt	5%[59 µM]	nt	31%	-2%	2%
Cc1ccc(CNC(=O)CSc2ccc(-c3ccco3)nn2)cc1	-11%	?	-3%	17%	0%	-16%
O=C(C[n+]1cc(Br)cc(Br)c1)c1cccc([N+](=O)[O-])c1	-12%	-111%[59 µM]	-2%	20%	50µM*	-27%
CCn1c(CC(=O)Nc2cccc(Cl)c2Cl)nnc1SCCOc1ccc(OC)cc1	4%	25µM*	nt	26%	-7%	?
COc1ccc(C[C@H](N)C(=O)N[C@H]2[C@@H](O)[C@H](n3cnc4c(N(C)C)ncnc43)O[C@@H]2CO)cc1	nt	?	8%	-3%	-6%	79µM*
Cc1ccc(/C=N/Nc2ccc3ccccc3n2)o1	9%	-46%	7%	-24%	?	?
CC(=O)Nc1ccc(NC(=O)C2CCN(S(=O)(=O)c3ccc4c(c3)OCCO4)CC2)cc1	nt	18µM*	0%	28%	13%	-5%
O=C(NNc1nc(-c2ccc(Br)cc2)cs1)c1ccco1	-10%	28µM*	-19%	30%	-38%	-26%
COc1ccc(C(=O)OC2CC3CC[C@H](C2)N3C(C)=O)cc1OC (some centres not stated)	13%	nt	nt	nt	nt	nt
CC(=O)Nc1ccc(S(=O)(=O)N2CCN(S(=O)(=O)c3ccc4c(c3)OCCO4)CC2)cc1	nt	nt	nt	nt	nt	-5%
CC(C)Cn1c(=O)c2sccc2n2c(CCCC(=O)Nc3ccc(Cl)cc3)nnc12	nt	-24%[59 µM]	nt	-5%	-12%	-20%
Fc1ccc(Nc2nc(-c3cccnc3)nc3ccccc23)cc1	-21%	nt	nt	nt	nt	nt
O=C1CC(c2cc(F)cc(F)c2)c2cc3c(cc2N1)OCO3 (configuration not stated)	nt	-32%[59 µM]	nt	-3%	?	-32%
Cc1ccc(NC(=O)C2C3CCCCC32)cc1[N+](=O)[O-] (configuration not stated)	-8%	nt	-5%	-8%	20µM*	?
SMILES	Sfp PPTase inh	G9a inh	L3MBTL1 block	HP1b chromo inh	BAZ2B inh	JMJD2A Tudor inh
O=[N+]([O-])c1ccc(C2CCCC/C2=N/O)c([N+](=O)[O-])c1 (configuration not stated)	14%	-3%	nt	13%	-15%	0%
O=C(NCCc1c[nH]c2ccccc12)C1CCC(Cn2c(=S)[nH]c3ccccc3c2=O)CC1 (configuration not stated)	19%	3%	nt	36%	-3%	-16%
CCOc1ccc(NC(=O)Cn2nc(C(N)=O)c3ccccc3c2=O)cc1S(=O)(=O)N1CCCC1	nt	-110%[12.7 µM]	0%	19%	-34%	-14%
O=C(Nc1cccc(-c2nc3cccnc3s2)c1)C1c2ccccc2Oc2ccccc21	6%	?	-3%	25%	79µM*	?
O=C(Cl)COCc1ccccc1	2%	nt	nt	nt	nt	nt
CCN1CCN(CCCNC(=O)c2ccc(/C=C3/Sc4ccccc4N(Cc4ccccc4F)C3=O)cc2)CC1	50µM*	?	nt	-3%	?	40µM*
COc1ccc(C2=NN3C(C2)c2ccccc2OC32C(=O)N(C)c3ccccc32)cc1 (configuration not stated)	?	25µM*	-13%	16%	-7%	-24%
CCCCC/C=C\C\C=C/C=C/C=C/[C@@H](SCC(NC(=O)CCC(N)C(=O)O)C(=O)NCC(=O)O)[C@@H](O)CCCC(=O)O (some centres not stated)	-2%	nt	nt	nt	nt	nt
O=c1c2ccccc2nc(COc2ccccc2)n1/N=C/c1ccc(O)cc1O	-2%	2%	-4%	-8%	?	-36%
CC(C)(C)c1cc(/C=N/NC(=O)C[n+]2ccccc2)cc(C(C)(C)C)c1O	8%	-51%	nt	48%	50µM*	56µM*
N#Cc1ccc(CS(=O)(=O)c2nc3ccccc3s2)cc1	14%	nt	nt	nt	nt	nt
O=C(NNS(=O)(=O)c1ccccc1F)c1cccc(S(=O)(=O)N2CCOCC2)c1	-4%	?	4%	3%	-5%	11µM*
OCCN(CCO)c1ccc(C(c2ccccc2Cl)c2ccc(N(CCO)CCO)cc2Cl)c(Cl)c1	-10%	45µM*	-11%	-14%	?	?
C/C(=N\Nc1nnc2c3ccccc3n(C)c2n1)c1ccc(C)o1	-3%	11%[59 µM]	-4%	8%	-15%	?
CSc1ccc(C2CC(=O)Oc3c2c(=O)n(C)c2ccccc32)cc1 (configuration not stated)	nt	9%[59 µM]	nt	32%	-9%	0%
CCNc1ncc2nc(-c3ccc(OC)cc3)c(=O)n(CCOC)c2n1	23%	5%[0.501 µM]	nt	nt	nt	nt
